# The full ranking holds about 16,000 sequences; the median of “rpm ratio (pull-down/input)” is about 0.94, and the highest 2% start at about 1.7. The list comes from a sample in which the highest values are over-represented; it also holds similar and randomly drawn sequences.
# Target: T1, MBP-FoxP1dN (Mus musculus, UniProt P58462 326-579)
# T1 sequence: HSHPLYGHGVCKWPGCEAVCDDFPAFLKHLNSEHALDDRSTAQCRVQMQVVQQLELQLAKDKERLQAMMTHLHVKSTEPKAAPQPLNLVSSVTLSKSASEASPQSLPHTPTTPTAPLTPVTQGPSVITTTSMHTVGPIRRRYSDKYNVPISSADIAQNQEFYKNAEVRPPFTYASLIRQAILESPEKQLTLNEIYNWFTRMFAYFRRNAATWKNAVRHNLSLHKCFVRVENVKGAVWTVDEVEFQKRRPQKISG
# Assay: PD-seq (MBP pull-down with sequencing); 20 mM Tris-HCl pH 7.5, 100 mM NaCl, 1.5 mM MgCl2, 0.4 uM protein, 0.1 uM dsDNA library, 30 min, room temperature, amylose pull-down; high values mean tight binding
# Conditions: protein: recombinant; tags: His6-MBP; chain copies: 2; dsDNA, one strand shown
# Procedure, shortened: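 A fragment of mouse FoxP3 or FoxP1 without its N-terminus, carrying a His6-MBP tag and produced in E. coli, was combined at 0.4 µM with a 0.1 µM degenerate double-stranded DNA library filled in with Klenow. The mixture sat for 30 min at room temperature in Tris pH 7.5 buffer containing NaCl and MgCl2. Protein–DNA complexes were captured on amylose resin, washed three times, and the DNA was freed with proteinase K, barcoded by PCR and sequenced on Illumina. Binding is expressed as reads-per-million enrichment of pull-down over input, with replicates pooled.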
row,Sequence,binding signal
1,GATGATTGTTCTCCCAGCTGATGAATTGTGTACCTCGAGTAAACAAATTTTCCTAATCTTTCTGTTCAAGCGCCATCTAC,1.6 RPM ratio (pull-down/input)
2,GATGATTGTTCTCCCAGCTGATGAATTGTTATTCTCGAGTAAACAAATTTTCCTAATCTTTCTGTTCAAGCGCCATCTAC,2.03 RPM ratio (pull-down/input)
3,GATGATTGTTCTCCCAGCTGATGAATTATTACGTTCGAGTAAACAAATTTTCCTAATCTTTCTGTTCAAGCGCCATCTAC,1.21 RPM ratio (pull-down/input)
4,GATGATTGTTCTCCCAGCTGATGAATTCTTGTTGTCGAGTAAACAAATTTTCCTAATCTTTCTGTTCAAGCGCCATCTAC,2.6 RPM ratio (pull-down/input)
5,GATGATTGTTCTCCCAGCTGATGAATTGTATACATCGAGTAAACAAATTTTCCTAATCTTTCTGTTCAAGCGCCATCTAC,2.35 RPM ratio (pull-down/input)
6,GATGATTGTTCTCCCAGCTGATGAATTGTATTGTTCGAGTAAACAAATTTTCCTAATCTTTCTGTTCAAGCGCCATCTAC,2.26 RPM ratio (pull-down/input)
7,GATGATTGTTCTCCCAGCTGATGAATTCTAATTGTCGAGTAAACAAATTTTCCTAATCTTTCTGTTCAAGCGCCATCTAC,1.29 RPM ratio (pull-down/input)
8,GATGATTGTTCTCCCAGCTGATGAATTCTTTTCATCGAGTAAACAAATTTTCCTAATCTTTCTGTTCAAGCGCCATCTAC,1.07 RPM ratio (pull-down/input)
9,GATGATTGTTCTCCCAGCTGATGAATTACAGTGTTCGAGTAAACAAATTTTCCTAATCTTTCTGTTCAAGCGCCATCTAC,1.16 RPM ratio (pull-down/input)
10,GATGATTGTTCTCCCAGCTGATGAATTTTTATTCTCGAGTAAACAAATTTTCCTAATCTTTCTGTTCAAGCGCCATCTAC,1.06 RPM ratio (pull-down/input)
11,GATGATTGTTCTCCCAGCTGATGAATTGCATTCTTCGAGTAAACAAATTTTCCTAATCTTTCTGTTCAAGCGCCATCTAC,1.61 RPM ratio (pull-down/input)
12,GATGATTGTTCTCCCAGCTGATGAATTCAGGTTGTCGAGTAAACAAATTTTCCTAATCTTTCTGTTCAAGCGCCATCTAC,1 RPM ratio (pull-down/input)
13,GATGATTGTTCTCCCAGCTGATGAATTTGTTTCTTCGAGTAAACAAATTTTCCTAATCTTTCTGTTCAAGCGCCATCTAC,1.7 RPM ratio (pull-down/input)
14,GATGATTGTTCTCCCAGCTGATGAATTTATTGGCTCGAGTAAACAAATTTTCCTAATCTTTCTGTTCAAGCGCCATCTAC,1.09 RPM ratio (pull-down/input)
15,GATGATTGTTCTCCCAGCTGATGAATTAAATCAATCGAGTAAACAAATTTTCCTAATCTTTCTGTTCAAGCGCCATCTAC,1.01 RPM ratio (pull-down/input)
16,GATGATTGTTCTCCCAGCTGATGAATTGTTGTTGTCGAGTAAACAAATTTTCCTAATCTTTCTGTTCAAGCGCCATCTAC,3.2 RPM ratio (pull-down/input)
17,GATGATTGTTCTCCCAGCTGATGAATTTCACCATTCGAGTAAACAAATTTTCCTAATCTTTCTGTTCAAGCGCCATCTAC,0.883 RPM ratio (pull-down/input)
18,GATGATTGTTCTCCCAGCTGATGAATTTGTTGATTCGAGTAAACAAATTTTCCTAATCTTTCTGTTCAAGCGCCATCTAC,2.39 RPM ratio (pull-down/input)
19,GATGATTGTTCTCCCAGCTGATGAATTCCCTGATTCGAGTAAACAAATTTTCCTAATCTTTCTGTTCAAGCGCCATCTAC,0.807 RPM ratio (pull-down/input)
20,GATGATTGTTCTCCCAGCTGATGAATTTGATTGGTCGAGTAAACAAATTTTCCTAATCTTTCTGTTCAAGCGCCATCTAC,0.963 RPM ratio (pull-down/input)
21,GATGATTGTTCTCCCAGCTGATGAATTGAATTGTTCGAGTAAACAAATTTTCCTAATCTTTCTGTTCAAGCGCCATCTAC,0.984 RPM ratio (pull-down/input)

row,Sequence,binding signal
1,GATGATTGTTCTCCCAGCTGATGAATTCGCGCAGTCGAGTAAACAAATTTTCCTAATCTTTCTGTTCAAGCGCCATCTAC,0.818 RPM ratio (pull-down/input)
2,GATGATTGTTCTCCCAGCTGATGAATTTCCTATTTCGAGTAAACAAATTTTCCTAATCTTTCTGTTCAAGCGCCATCTAC,0.887 RPM ratio (pull-down/input)
3,GATGATTGTTCTCCCAGCTGATGAATTCATCTTGTCGAGTAAACAAATTTTCCTAATCTTTCTGTTCAAGCGCCATCTAC,0.898 RPM ratio (pull-down/input)
4,GATGATTGTTCTCCCAGCTGATGAATTATGACCTTCGAGTAAACAAATTTTCCTAATCTTTCTGTTCAAGCGCCATCTAC,0.925 RPM ratio (pull-down/input)
5,GATGATTGTTCTCCCAGCTGATGAATTTCTTATTTCGAGTAAACAAATTTTCCTAATCTTTCTGTTCAAGCGCCATCTAC,1.07 RPM ratio (pull-down/input)
6,GATGATTGTTCTCCCAGCTGATGAATTTATTGACTCGAGTAAACAAATTTTCCTAATCTTTCTGTTCAAGCGCCATCTAC,1.85 RPM ratio (pull-down/input)
7,GATGATTGTTCTCCCAGCTGATGAATTTACTATTTCGAGTAAACAAATTTTCCTAATCTTTCTGTTCAAGCGCCATCTAC,1.55 RPM ratio (pull-down/input)
8,GATGATTGTTCTCCCAGCTGATGAATTCCGTAAATCGAGTAAACAAATTTTCCTAATCTTTCTGTTCAAGCGCCATCTAC,1.2 RPM ratio (pull-down/input)
9,GATGATTGTTCTCCCAGCTGATGAATTGGATAGCTCGAGTAAACAAATTTTCCTAATCTTTCTGTTCAAGCGCCATCTAC,0.85 RPM ratio (pull-down/input)
10,GATGATTGTTCTCCCAGCTGATGAATTTTTTGCCTCGAGTAAACAAATTTTCCTAATCTTTCTGTTCAAGCGCCATCTAC,0.956 RPM ratio (pull-down/input)
11,GATGATTGTTCTCCCAGCTGATGAATTTGATTCCTCGAGTAAACAAATTTTCCTAATCTTTCTGTTCAAGCGCCATCTAC,0.839 RPM ratio (pull-down/input)
12,GATGATTGTTCTCCCAGCTGATGAATTTGAGTTATCGAGTAAACAAATTTTCCTAATCTTTCTGTTCAAGCGCCATCTAC,1.04 RPM ratio (pull-down/input)
13,GATGATTGTTCTCCCAGCTGATGAATTTGGGTAATCGAGTAAACAAATTTTCCTAATCTTTCTGTTCAAGCGCCATCTAC,1.27 RPM ratio (pull-down/input)
14,GATGATTGTTCTCCCAGCTGATGAATTTGACGTATCGAGTAAACAAATTTTCCTAATCTTTCTGTTCAAGCGCCATCTAC,0.962 RPM ratio (pull-down/input)
15,GATGATTGTTCTCCCAGCTGATGAATTCCTGTTTTCGAGTAAACAAATTTTCCTAATCTTTCTGTTCAAGCGCCATCTAC,2.04 RPM ratio (pull-down/input)
16,GATGATTGTTCTCCCAGCTGATGAATTCACCATATCGAGTAAACAAATTTTCCTAATCTTTCTGTTCAAGCGCCATCTAC,0.984 RPM ratio (pull-down/input)
17,GATGATTGTTCTCCCAGCTGATGAATTGTTTCCTTCGAGTAAACAAATTTTCCTAATCTTTCTGTTCAAGCGCCATCTAC,1.44 RPM ratio (pull-down/input)
18,GATGATTGTTCTCCCAGCTGATGAATTATTTGCTTCGAGTAAACAAATTTTCCTAATCTTTCTGTTCAAGCGCCATCTAC,1.56 RPM ratio (pull-down/input)
19,GATGATTGTTCTCCCAGCTGATGAATTATTATGATCGAGTAAACAAATTTTCCTAATCTTTCTGTTCAAGCGCCATCTAC,1.41 RPM ratio (pull-down/input)
20,GATGATTGTTCTCCCAGCTGATGAATTTCCTATGTCGAGTAAACAAATTTTCCTAATCTTTCTGTTCAAGCGCCATCTAC,0.811 RPM ratio (pull-down/input)

# — PMC12820563, “FoxP3 forms a head-to-head dimer in vivo and stabilizes its multimerization on adjacent microsatellites”
